Data from PubChem BioAssay (NCATS).
Several values for one entry are separate records, joined by “and”; a condition that tells them apart may be missing. Equal entries are not always repeated. Inconclusive results are not listed. Activity calls are given as the source filed them. Unless noted, calls follow the shape of the dose curve; as a rule, active = well fitted curve in the direction sought with a large enough effect; inconclusive = small, poorly fitted or top-dose-only effect, or another doubt; inactive = no such curve, though single readings can be large; an effect the other way counts as inactive or inconclusive.

Test system: not listed separately
Assay: qHTS assay for small molecule agonists of the antioxidant response element (ARE) signaling pathway (AID 651741; active = well fitted activation curve with a large enough effect in the signal ratio; the % refers to the signal ratio; also: potency is read from the fitted curve at half-maximal effect; as to activation: % of control where 0% means no effect)
Conditions: HepG2 ARE-bla reporter, beta-lactamase FRET ratio, 16 h; series mostly up to 96 µM
Summary of the method: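 HepG2 ARE-bla cells plated at 2,000 cells/well and incubated 5 h at 37 C/5% CO2 received 23 nL compound in DMSO. After 16 h at 37 C, LiveBLAzer B/G FRET substrate was applied for 2 h at room temperature and fluorescence read.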

| SMILES | Potency |
| --- | --- |
| CCCOC(=O)NCCCN(C)C | inactive |
| CCNc1nc(N)nc(Cl)n1 | inactive |
| O=C(Nc1ccccc1)c1cc(Cl)ccc1O | 5.45 µM (active) |
| OCCOCCOCCOCCOCCO | inactive |

Test system: not listed separately
Assay: qHTS assay for small molecule activators of the p53 signaling pathway (AID 651743; active = well fitted activation curve with a large enough effect in the signal ratio, not every such curve was filed as active; the % refers to the signal ratio; also: potency is read from the fitted curve at half-maximal effect; as to activation: % of control where 0% means no effect)
Conditions: HCT-116 p53RE-bla, beta-lactamase FRET ratio, 16 h; activation: active compounds read high
Summary of the method: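 HCT-116 p53RE-bla, 4,000 cells/well; 5 h settle; cpd/DMSO 16 h, 37 C; LiveBLAzer B/G 2 h RT; fluorescence intensity.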

| SMILES | activation | Potency |
| --- | --- | --- |
| CN(C)c1ccc(C(c2ccccc2)c2ccc(N(C)C)cc2)cc1 | -0.413% (inactive) |  |
| CC1(C)C(=O)N(Br)C(=O)N1Cl | 2.83% (inactive) |  |
| CCCOC(=O)NCCCN(C)C | -1.96% (inactive) |  |
| CCNc1nc(N)nc(Cl)n1 | -2.48% (inactive) and -1.49% (inactive) |  |
| CCN(Cc1c(F)cccc1Cl)c1c([N+](=O)[O-])cc(C(F)(F)F)cc1[N+](=O)[O-] | 1.01% (inactive) |  |
| O=C(Nc1ccccc1)c1cc(Cl)ccc1O |  | 10 µM (active) |
| c1cc2ccc3ccc4ccc5cccc6c(c1)c2c3c4c56 |  | 35.5 µM (active) |
| OCCOCCOCCOCCOCCO | 2.86% (inactive) |  |

Test system: not listed separately
Assay: qHTS assay for small molecule activators of the nuclear factor-kappa B (NF-kB) signaling pathway (AID 651749; active = well fitted activation curve with a large enough effect in the signal ratio; the % refers to the signal ratio; also: potency is read from the fitted curve at half-maximal effect; as to activation: % of control where 0% means no effect)
Conditions: NF-kB-bla ME-180 cells, beta-lactamase FRET ratio, 16 h; activation: active compounds read high
Summary of the method: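 Incubation lasted 16 hr at 37C in 5% CO2 after 23 nL compound addition to ME-180 NF-kB-bla cells. Activation appears as beta-lactamase-mediated FRET loss.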

| SMILES | activation | Potency |
| --- | --- | --- |
| CN(C)c1ccc(C(c2ccccc2)c2ccc(N(C)C)cc2)cc1 | 5.79% (inactive) |  |
| CC1(C)C(=O)N(Br)C(=O)N1Cl | -2.38% (inactive) |  |
| CCNc1nc(N)nc(Cl)n1 | -0.704% (inactive) and -0.787% (inactive) |  |
| CCN(Cc1c(F)cccc1Cl)c1c([N+](=O)[O-])cc(C(F)(F)F)cc1[N+](=O)[O-] | -3.71% (inactive) |  |
| O=c1oc(=O)c2cc3c(=O)oc(=O)c3cc12 | -1.97% (inactive) |  |
| O=C(Nc1ccccc1)c1cc(Cl)ccc1O | 4.05% (inactive) |  |
| c1cc2ccc3ccc4ccc5cccc6c(c1)c2c3c4c56 |  | 39.8 µM (active) |

Test system: not listed separately
Assay: qHTS assay for environmental chemicals that activate the Aryl hydrocarbon Receptor (AhR) signaling pathway (AID 651777); also: nearly all actives have a fitted effect of over 15% in size; also: potency is read from the fitted curve at half-maximal effect; as to activation: % of control where 0% means no effect
Conditions: 1A2-DRE human hepatoma cells, luciferase, 24 h; activation: active compounds read high
Summary of the method: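 Induction of CYP1A2 transcription through AhR is detected by luciferase in 1A2-DRE hepatoma cells. Compounds or DMSO act for 24 hr at 37 C before a 30 min One-Glo step at room temperature.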

| SMILES | activation | Potency |
| --- | --- | --- |
| CN(C)c1ccc(C(c2ccccc2)c2ccc(N(C)C)cc2)cc1 | 1.41% (inactive) |  |
| CC1(C)C(=O)N(Br)C(=O)N1Cl | 1.28% (inactive) |  |
| S=C([S-])NCCNC(=S)[S-].S=C([S-])NCCNC(=S)[S-].[Mn+2].[Zn+2] | 0.587% (inactive) |  |
| CCCOC(=O)NCCCN(C)C | 2.96% (inactive) |  |
| S=C([S-])NCCNC(=S)[S-].[Mn+2] | 2.64% (inactive) and 10.8% (inactive) |  |
| CCN(Cc1c(F)cccc1Cl)c1c([N+](=O)[O-])cc(C(F)(F)F)cc1[N+](=O)[O-] | 0.127% (inactive) |  |
| O=c1oc(=O)c2cc3c(=O)oc(=O)c3cc12 | 0.0535% (inactive) |  |
| CC[C@H]1O[C@]2(CC[C@@H]1C)C[C@@H]1C[C@@H](C/C=C(\C)C[C@@H](C)/C=C/C=C3CO[C@@H]4[C@H](O)C(C)=C[C@@H](C(=O)O1)[C@]34O)O2 | -11.9% (inactive) |  |
| O=C(Nc1ccccc1)c1cc(Cl)ccc1O |  | 15.8 µM (active) |
| c1cc2ccc3ccc4ccc5cccc6c(c1)c2c3c4c56 | 6.27% (inactive) |  |

Molecular target: Peroxisome proliferator-activated receptor alpha (Homo sapiens) (UniProt Q07869)
Sequence (Q07869 whole entry, looked up): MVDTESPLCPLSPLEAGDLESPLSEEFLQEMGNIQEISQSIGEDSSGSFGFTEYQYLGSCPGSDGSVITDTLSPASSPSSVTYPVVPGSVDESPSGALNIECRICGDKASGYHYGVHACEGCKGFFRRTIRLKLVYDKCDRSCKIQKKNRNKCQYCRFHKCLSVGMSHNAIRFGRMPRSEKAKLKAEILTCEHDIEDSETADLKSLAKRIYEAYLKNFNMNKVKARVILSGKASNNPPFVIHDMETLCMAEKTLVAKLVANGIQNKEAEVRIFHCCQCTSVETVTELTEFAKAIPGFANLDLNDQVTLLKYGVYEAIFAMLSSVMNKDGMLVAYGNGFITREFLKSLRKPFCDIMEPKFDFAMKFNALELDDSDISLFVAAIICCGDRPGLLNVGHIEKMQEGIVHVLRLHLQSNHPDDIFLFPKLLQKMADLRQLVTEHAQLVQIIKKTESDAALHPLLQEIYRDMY
Assay: qHTS assay for small molecule agonists of the peroxisome proliferator-activated receptor alpha (PPARalpha) signaling pathway (AID 651778); also: % of control where 0% means no effect
Conditions: PathHunter PPARalpha complementation, chemiluminescence, 6 h; max response: active compounds read high
Summary of the method: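 Enzyme-fragment complementation assay in which ligand-bound PPARalpha translocates and forms an active enzyme that generates chemiluminescence. Cells were plated overnight, exposed to compound for 6 hr at 37 C, and then given detection reagent for 60 min at room temperature.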

| SMILES | max response |
| --- | --- |
| CN(C)c1ccc(C(c2ccccc2)c2ccc(N(C)C)cc2)cc1 | -1.55% (inactive) |
| CC1(C)C(=O)N(Br)C(=O)N1Cl | -1.51% (inactive) |
| S=C([S-])NCCNC(=S)[S-].S=C([S-])NCCNC(=S)[S-].[Mn+2].[Zn+2] | -4.1% (inactive) |
| CCCOC(=O)NCCCN(C)C | -0.73% (inactive) |
| CCNc1nc(N)nc(Cl)n1 | -2.09% (inactive) and -1.78% (inactive) |
| S=C([S-])NCCNC(=S)[S-].[Mn+2] | -2% (inactive) and -3.91% (inactive) |
| CCN(Cc1c(F)cccc1Cl)c1c([N+](=O)[O-])cc(C(F)(F)F)cc1[N+](=O)[O-] | -0.89% (inactive) |
| O=c1oc(=O)c2cc3c(=O)oc(=O)c3cc12 | -1.48% (inactive) |
| O=C(Nc1ccccc1)c1cc(Cl)ccc1O | 0.537% (inactive) |
| c1cc2ccc3ccc4ccc5cccc6c(c1)c2c3c4c56 | -2.73% (inactive) |
| OCCOCCOCCOCCOCCO | -1.15% (inactive) |

Test system: not listed separately
Assay: qHTS assay for small molecule agonists of the antioxidant response element (ARE) signaling pathway measured by Nrf2-dependant transcriptional activity (AID 720636; active = well fitted curve in the direction sought with a large enough effect in the repeat runs; an effect the other way counts as inactive or inconclusive;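 also: HepG2 cells with an ARE-driven luciferase reporter; % of control where 0% means no effect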)
Conditions: ARE-luc HepG2, Nrf2 luciferase reporter, 16 h; series mostly up to 92.4 µM
Summary of the method: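 We exposed ARE-luc HepG2 cells, seeded in assay medium with 1% dialyzed FBS and allowed 6 hr to adhere, to test compounds overnight (16 hr, 37 C) before measuring luciferase with ONE-Glo.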

| SMILES | Potency |
| --- | --- |
| CN(C)c1ccc(C(c2ccccc2)c2ccc(N(C)C)cc2)cc1 | inactive |
| CC1(C)C(=O)N(Br)C(=O)N1Cl | inactive |
| CCNc1nc(N)nc(Cl)n1 | inactive |
| CCN(Cc1c(F)cccc1Cl)c1c([N+](=O)[O-])cc(C(F)(F)F)cc1[N+](=O)[O-] | inactive |
| O=c1oc(=O)c2cc3c(=O)oc(=O)c3cc12 | inactive |
| CC[C@H]1O[C@]2(CC[C@@H]1C)C[C@@H]1C[C@@H](C/C=C(\C)C[C@@H](C)/C=C/C=C3CO[C@@H]4[C@H](O)C(C)=C[C@@H](C(=O)O1)[C@]34O)O2 | inactive |
| OCCOCCOCCOCCOCCO | inactive |

Test system: not listed separately
Assay: qHTS assay for small molecule agonists of the antioxidant response element (ARE) signaling pathway measured by Nrf2-dependant transcriptional activity - cell viability counter screen (AID 720653; active = well fitted curve in the direction sought with a large enough effect in the repeat runs; an effect the other way counts as inactive or inconclusive; also: % is scaled to controls: 0 for no effect and ±100 for the full control effect)
Conditions: ARE-bla HepG2 viability, CellTiter-Glo ATP luminescence, 16 h; max response: active compounds read low
Summary of the method: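 ARE-bla HepG2 cells treated with compounds for 16 h at 37C; this counter screen measures viability as intracellular ATP by CellTiter-Glo luminescence after 30 min at room temperature.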

| SMILES | max response |
| --- | --- |
| CN(C)c1ccc(C(c2ccccc2)c2ccc(N(C)C)cc2)cc1 | -16.8% (inactive) |
| CC1(C)C(=O)N(Br)C(=O)N1Cl | -11.1% (inactive) |
| S=C([S-])NCCNC(=S)[S-].S=C([S-])NCCNC(=S)[S-].[Mn+2].[Zn+2] | 17.6% (inactive) |
| CCCOC(=O)NCCCN(C)C | -5.96% (inactive) |
| CCNc1nc(N)nc(Cl)n1 | -7.89% (inactive) and -3.73% (inactive) |
| S=C([S-])NCCNC(=S)[S-].[Mn+2] | -8.97% (inactive) and -21.3% (inactive) |
| CCN(Cc1c(F)cccc1Cl)c1c([N+](=O)[O-])cc(C(F)(F)F)cc1[N+](=O)[O-] | -3.47% (inactive) |
| O=c1oc(=O)c2cc3c(=O)oc(=O)c3cc12 | -10.8% (inactive) |
| c1cc2ccc3ccc4ccc5cccc6c(c1)c2c3c4c56 | -17.1% (inactive) |
| OCCOCCOCCOCCOCCO | -9.49% (inactive) |
